Results taken from PubChem BioAssay AID602393 (Broad Institute, 2012).
About 7,000 (2%) of roughly 350,000 compounds were called active. Rule as the data show it: active = activation above about 40%; inconclusive = no clear call, values can overlap the other calls; inactive = below that. Shown is part of a subset that was picked to be rich in actives.

Assay: raisers of Bmi1 knock-in reporter signal – mouse ES cells, Bmi1 luciferase knock-in, single point, esBAF inhibitor project, primary screen (AID 602393);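 also: 0% = median of the plate's neutral control wells and 100% = double that signal; a rise in the Bmi1 reporter signal indicates esBAF inhibition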
Settings: 24 h, at 12.5 µM, active compounds read high, 100% = twice the neutral-well signal
In the case of `Cc1ccccc1NC(=S)NC(=O)Cc1ccc(Cl)cc1`, the reporter increase was 5.51% (inactive). For `Cc1ccccc1CSc1nnc(-c2cccnc2)n1N`, the reporter increase was 17.5% (inactive). For `Cc1ccc(NC(=S)Nc2ccc(F)cc2)cc1`, the reporter increase was 9.65% (inactive). In the case of `O=C(C[C@@H]1CC[C@@H]2[C@H](COC[C@H](O)CN2C(=O)Cc2ccccc2)O1)NC1CCC1`, the reporter increase was -8.39% (inactive). In the case of `CCCNC(=O)C[C@H]1CC[C@H]2[C@@H](COc3ccc(NC(=O)Nc4c(C)noc4C)cc3C(=O)N2C)O1`, the reporter increase was -1.98% (inactive). For `CO[C@H]1CN(C)C(=O)c2cc(NC(=O)c3cc(C)on3)ccc2OC[C@@H](C)N(C(C)=O)C[C@H]1C`, the reporter increase was -1.52% (inactive). With `C[C@@H]1CN([C@H](C)CO)C(=O)CCCn2cc(nn2)CO[C@@H]1CN(C)C(=O)c1ccc2ccn(C)c2c1` the reporter increase was -1.71% (inactive). With `CCc1c(C)c2ccc(OC3CCCCC3=O)cc2oc1=O` (stereo unspecified) the reporter increase was 65.6% (active). For `CCC(=O)NC(=Nc1nc2ccccc2s1)NC(=O)CC`, the reporter increase was 65.4% (active). For `CCCCSc1nc2ccccc2[nH]1`, the reporter increase was 56.3% (active). For `COc1ccc(-c2cc(C(=O)NCCCN3CCOCC3)no2)cc1`, the reporter increase was -13.5% (inactive). With `CC(C)CC#Cc1cnc2c(c1)C(=O)N([C@@H](C)CO)C[C@H](C)[C@@H](CN(C)Cc1ccccc1C(=O)O)O2` the reporter increase was -9.83% (inactive). For `Cc1ccc(C)c(NC(=O)c2ccc(OC(=O)c3ccco3)cc2)c1`, the reporter increase was 5.84% (inactive). In the case of `COc1ccc(S(=O)(=O)N(C)C[C@@H]2OCCCC[C@@H](C)Oc3ccc(N(C)C)cc3C(=O)N([C@@H](C)CO)C[C@@H]2C)cc1`, the reporter increase was -1.73% (inactive). With `O=C(N[C@H]1CC[C@@H](CCNS(=O)(=O)c2cccc(Cl)c2)O[C@@H]1CO)c1ccncc1` the reporter increase was 0.826% (inactive). In the case of `Cn1c(COc2ccc(Cl)cc2)nc2ccccc2c1=O`, the reporter increase was 12.6% (inactive). For `O=C(NCc1ccc2c(c1)OCO2)c1ccc(Cl)s1`, the reporter increase was 16.1% (inactive). With `C[C@@H]1CN([C@@H](C)CO)C(=O)Cc2cc(NC(=O)Nc3ccc(F)cc3)ccc2O[C@@H]1CN(C)C(=O)NC1CCCCC1` the reporter increase was 1.74% (inactive). In the case of `Cc1ccccc1OCC(=O)Nc1nc(C)c(C(=O)N(C)C)s1`, the reporter increase was 9.35% (inactive). In the case of `O=C(NCCCn1ccnc1)c1ccccc1F`, the reporter increase was -2.18% (inactive). In the case of `CN1c2ccc(Br)cc2[C@H]2[C@H](CCN2S(=O)(=O)c2ccccc2)[C@@H]1CO`, the reporter increase was 1.11% (inactive). For `COc1ccc(-n2nc(C(=O)NCC(=O)N3CCCCCC3)c3ccccc3c2=O)cc1Cl`, the reporter increase was 47.6% (active). In the case of `CC(OC(=O)CN1C(=O)c2ccccc2C1=O)C(=O)c1ccccc1` (stereo unspecified), the reporter increase was -0.946% (inactive). In the case of `COc1ccc(NC(=O)Nc2ccc3c(c2)CC(=O)N([C@@H](C)CO)C[C@@H](C)[C@H](CN(C)C(=O)NC2CCCCC2)O3)cc1`, the reporter increase was 3.44% (inactive). With `O=C(Nc1cccc(F)c1)NC1CCCCCCC1` the reporter increase was 59.1% (active). With `Cc1ccc(S(=O)(=O)N2C[C@H](O)COC[C@@H]3O[C@@H](CC(=O)NCC4CCCCC4)CC[C@H]32)cc1` the reporter increase was -0.379% (inactive). In the case of `N#C[C@H]1[C@@H](c2ccc(-c3ccccc3F)cc2)[C@H](CO)N1C(=O)c1ccccn1`, the reporter increase was -5.75% (inactive). For `N#CC(=C1SC=CS1)c1nc(-c2ccccc2)cs1`, the reporter increase was 56.6% (active). For `COc1ccccc1-c1cn(CC[C@H]2CC[C@H](NC(=O)Cc3ccccn3)[C@H](CO)O2)nn1`, the reporter increase was 0.363% (inactive). In the case of `O=C(Nc1ccccc1)N1CCC(C(=O)N2CCN(Cc3ccccc3)CC2)CC1`, the reporter increase was 12% (inactive). With `O=C(NC1CCCC1)[C@H]1[C@H](CO)[C@H]2Cn3c(ccc(-c4ccccc4F)c3=O)[C@@H]1N2C(=O)CC1CC1` the reporter increase was -2.95% (inactive). In the case of `CCCC#Cc1cnc2c(c1)C(=O)N([C@@H](C)CO)C[C@@H](C)[C@@H](CN(C)C(=O)c1ccccc1)O2`, the reporter increase was -1.26% (inactive). With `CCC1([N+](=O)[O-])COC(c2ccc(C)cc2)OC1` (stereo unspecified) the reporter increase was -1.7% (inactive). In the case of `O=C(c1cc(-c2cccc(O)c2)on1)N1CCc2ccccc2C1`, the reporter increase was 10.2% (inactive). In the case of `Cc1csc(NC(=O)CN2CCCCCC2)n1`, the reporter increase was -1.61% (inactive). With `COC(=O)C[C@@H]1CC[C@@H]2[C@H](COc3ccc(NC(=O)c4ccccc4OC)cc3C(=O)N2C)O1` the reporter increase was -4.7% (inactive). In the case of `C=C(C)CSc1nc(N)c2c3c(sc2n1)CCC3`, the reporter increase was 75.4% (active). For `CC(C)C(=O)Nc1c(C(=O)c2ccc(F)cc2)oc2ccccc12`, the reporter increase was -8.19% (inactive). With `Clc1cccc(Cl)c1Cn1nnc(-c2cccs2)n1` the reporter increase was 69.1% (active). For `COc1ccccc1-c1cccc(-c2nc(C(=O)N3CCN(C)CC3)cc3c2[C@H](CCO)N([S@@](=O)C(C)(C)C)C3)c1`, the reporter increase was -0.462% (inactive). For `O=C(/C=C/c1ccc(Cl)cc1Cl)NCc1ccco1`, the reporter increase was 44.2% (active). In the case of `COc1ccccc1-c1cnn2c(N3CCOCC3)cc(C)nc12`, the reporter increase was 57.3% (active). For `CCCNC(=O)N(C)C[C@H]1Oc2cc(-c3ccncc3)ccc2S(=O)(=O)N([C@H](C)CO)C[C@H]1C`, the reporter increase was 0.442% (inactive). With `COC(=O)c1c(-c2ccc(C)cc2)csc1N` the reporter increase was 0.96% (inactive). In the case of `O=C(CN1CCCCCC1)Nc1ccc(Cl)cc1F`, the reporter increase was -12.4% (inactive). For `Cc1noc(C)c1S(=O)(=O)Nc1ccc2c(c1)C(=O)N([C@H](C)CO)C[C@@H](C)[C@@H](CN(C)Cc1ccccc1)OCCCC[C@@H](C)O2`, the reporter increase was 3.09% (inactive). In the case of `S=C(Nc1ccccc1)Nc1ccc2ccccc2c1`, the reporter increase was 78.2% (active). With `CSCCNC(=O)c1ccc2nc(Cc3ccccc3F)oc2c1` the reporter increase was 70.4% (active). In the case of `O=c1cc(-c2ccccc2)[nH]c2cc(F)ccc12`, the reporter increase was 7.27% (inactive). With `Cc1cc(Cl)nc(NC(=O)Nc2cccc(Cl)c2)n1` the reporter increase was 74.9% (active). For `CO[C@H]1CN(C)C(=O)c2ccc(NC(=O)Nc3ccc4c(c3)OCO4)cc2OC[C@H](C)NC[C@H]1C`, the reporter increase was 37% (inactive). With `CCOC(=O)CSc1nnc(CNc2ccc(F)cc2)o1` the reporter increase was 4.3% (inactive). In the case of `O=[N+]([O-])c1cc2ccccc2nc1-c1ccccc1`, the reporter increase was -3.44% (inactive). In the case of `Cc1cc(C(=O)Nc2cccc3c2O[C@@H](CN(C)S(=O)(=O)c2ccc(F)cc2)[C@@H](C)CN([C@H](C)CO)C3=O)n(C)n1`, the reporter increase was 5.98% (inactive). In the case of `COC(=O)Cc1c(C)c2ccc(OCC(=O)NCc3ccc4c(c3)OCO4)cc2oc1=O`, the reporter increase was 4.08% (inactive). For `Cc1ccccc1CC1(CO)CCCN(C(=O)c2cc(-c3ccccc3)no2)C1` (stereo unspecified), the reporter increase was -3.48% (inactive). In the case of `CNC[C@H]1Oc2ncc(-c3ccccc3C)cc2C(=O)N([C@@H](C)CO)C[C@@H]1C`, the reporter increase was -1.27% (inactive). With `CC(=O)Nc1ccc(C(=O)CSc2nc3ccc(C)cc3[nH]2)cc1` the reporter increase was 1.14% (inactive). In the case of `COc1ccc(CNC(=O)c2ccc(Br)s2)cc1OC`, the reporter increase was -1.1% (inactive). In the case of `Cc1noc(C)c1S(=O)(=O)N(C)C[C@H]1OCCCC[C@@H](C)Oc2ccc(NC(=O)c3ccccc3)cc2C(=O)N([C@@H](C)CO)C[C@H]1C`, the reporter increase was 5.48% (inactive). With `CO[C@H]1CN(C)C(=O)c2cc(NS(C)(=O)=O)ccc2OC[C@@H](C)N(C(=O)NC(C)C)C[C@@H]1C` the reporter increase was -1.56% (inactive). For `CO[C@@H]1CN(C)C(=O)c2cc(NC(=O)C3CCCC3)ccc2OC[C@@H](C)N(Cc2ccc(F)cc2)C[C@H]1C`, the reporter increase was 8.36% (inactive). In the case of `CC(C)NC(=O)N(C)C[C@@H]1Oc2cc(C#C[C@H](C)O)ccc2S(=O)(=O)N([C@@H](C)CO)C[C@H]1C`, the reporter increase was 0.093% (inactive). With `COc1ccc(/C=C/C(=O)c2cc(Br)ccc(=O)c2O)cc1` the reporter increase was -9.92% (inactive). For `CCOc1ccccc1/C=N/Nc1nc2ccccc2o1`, the reporter increase was 25.5% (inactive). In the case of `CCC(=O)Nc1ccc(C(=O)NNC(=O)c2ccc(Cl)cc2)cc1`, the reporter increase was -4.4% (inactive). In the case of `CC(C)CC#Cc1cnc2c(c1)C(=O)N([C@H](C)CO)C[C@H](C)[C@@H](CN(C)Cc1ccccc1C(=O)O)O2`, the reporter increase was -5.98% (inactive). With `COc1ccc(C(=O)NC(C)CCc2ccccc2)c(OC)c1` (stereo unspecified) the reporter increase was -1.75% (inactive). For `CC(C)NC(=O)Nc1ccc2c(c1)C(=O)N([C@@H](C)CO)C[C@H](C)[C@@H](CN(C)S(C)(=O)=O)O2`, the reporter increase was -2.99% (inactive). With `N#CCC(=O)NC(=O)NCC1CC1` the reporter increase was 6.44% (inactive). With `COc1ccccc1S(=O)(=O)N1CC[C@H]2[C@@H](CO)N(C)c3ccc(C#Cc4ccccc4)cc3[C@H]21` the reporter increase was -3.04% (inactive). In the case of `O=C(C1CCC1)N1C[C@H]2[C@@H](c3ccccc31)[C@H](CO)N2C(=O)Nc1cccc(F)c1`, the reporter increase was -1.72% (inactive). With `CC(C)(C)NC(=O)NC(=O)COC(=O)CCC1CCCCC1` the reporter increase was -5.79% (inactive). For `C[C@H](NC(=O)C[C@@H]1C[C@@H]2c3cc(NC(=O)Nc4ccc(C(F)(F)F)cc4)ccc3O[C@@H]2[C@H](CO)O1)c1ccccc1`, the reporter increase was -3.56% (inactive). With `COc1ccc([C@H]2CC(=O)C=C(/C=C/c3ccccc3)C2)cc1` the reporter increase was 70.2% (active). In the case of `C[C@H](CO)N1C[C@H](C)[C@@H](CN(C)S(=O)(=O)c2ccc(F)cc2)OCCCC[C@H](C)Oc2ccc(NC(=O)CCCN(C)C)cc2C1=O`, the reporter increase was -3.29% (inactive).
